Bioassay records: PubChem BioAssay, several laboratories
HIV Env fusion: inhibitors of HIV Env-mediated cell fusion; HeLa-JRFL Env/CEM21 cell fusion, luciferase; inhibition, % at 12.3 µM; hit rate 1.1% among 360,000;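 active = mean replicate inhibition score of at least 50 and every replicate individually at or above 50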;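 also: 0% = plate neutral controls and 100% = maraviroc near 300 nM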
PAX8 inh HTS: inhibitors of PAX8 transcriptional activity in RMG-I cells; RMG-I TPO-luciferase reporter, SteadyGlo, 24 h; hit rate 1.2% among 360,000; inhibition, % at 12.6 µM;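 active = mean replicate inhibition at least 60% with every replicate also reaching 60%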;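 also: luciferase light reporting Pax8 driven TPO promoter activity; plate controls were median of neutral control wells for no effect and mitoxantrone controls for full effect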
FXN GAA850 act: frataxin GAA850 promoter activation; HEK293 lucGAA850 FXN promoter luciferase reporter, 24 h; percent of 10 µM SAHA response; hit rate 0.56% among 360,000; AID 540364; activation, % at 6 µM;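 active = activation above the average of all compounds screened plus 3 SD, cutoff fixed separately per campaign, cut at about 7.5% in these data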;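 also: 0% = DMSO wells and 100% = 10 µM SAHA wells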
EWS-Fli inh: inhibitors of EWS/Fli oncoprotein transcriptional activity. A673 NR0B1-luciferase reporter, viability-normalised. inhibition, % at 12.6 µM. hit rate 0.67% among 350,000. AID 651661;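 active = mean inhibition of at least 50% after viability correction, with every replicate also passing that limit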;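 also: firefly luciferase signal divided by Alamar Blue viability fluorescence both relative to DMSO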
F508del corr: correctors of CFTR F508del function in bronchial epithelial cells. activity (quench increase), % at 7.58 µM. hit rate 0.36% among 350,000. CFBE cells, YFP halide quenching; stimulated with forskolin plus potentiator P3; % fluorescence drop versus neutral controls;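 active = mean added fluorescence quench of at least 8% versus neutral control, with both replicates also reaching 8%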;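 also: cells transiently co-express mutant CFTR-F508del with the halide-sensitive YFP; corrector assay measuring rescue of mutant channel to the surface after 24 h compound exposure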
Numbers without * were called inactive; u = inconclusive; x = no result given; ! = not confirmed by another sample; [ ] = dose if it differs, or a comment. A selection: hits, their analogues and other compounds. The true share with any hit is near 2.5%.

SMILES	HIV Env fusion	PAX8 inh HTS	FXN GAA850 act	EWS-Fli inh	F508del corr
COc1ccc(CNC(=O)C[C@H]2CC[C@H]3[C@@H](COc4ccc(NC(=O)C(C)C)cc4C(=O)N3C)O2)cc1	12.3[16.7 µM]	-5.5	x	4.2	-3.0
Cc1[nH]c2ccccc2c1SCCN	-10.1	12.3	-0.8	4.8	-0.4
Cc1noc(C)c1NC(=O)Nc1ccc2c(c1)CC(=O)N([C@@H](C)CO)C[C@@H](C)[C@@H](CN(C)S(=O)(=O)c1cccs1)O2	26.5[16.7 µM]	-4.6	x	-9.4	-1.7
N#C/C(=C/c1ccc(N2CCCCC2)o1)C(=O)Nc1ccc(Cl)cc1	-49.8	x	4.9	x	x
Cc1cc(NC(=O)c2ccc([N+](=O)[O-])o2)ccc1NC(=O)c1ccco1	-95.1	98.9*	4.9	-0.7	x
FC(F)(F)c1nc(-c2cccnc2)ncc1-c1nnnn1-c1ccccc1	-0.4	35.3	-0.2	x	x
CCCCOCCCNC(=O)C[C@@H]1C[C@@]2(C(=O)OC)CCCCC=C2N(Cc2ccco2)C1=O	62.5*	18.0	x	3.2	-1.8
COc1cc(NC2c3ccccc3C(=O)N2Cc2ccc3c(c2)OCO3)cc(OC)c1OC (centres undefined)	87.4*	11.1	4.7	1.7	-0.7
COc1ccc(S(=O)(=O)Nc2ccc3c(c2)C(=O)N([C@@H](C)CO)C[C@@H](C)[C@@H](CN(C)S(=O)(=O)c2ccc(C)cc2)OCCCC[C@@H](C)O3)cc1	-17.8[16.7 µM]	67.1*	x	-11.5	0.7
Cc1c(C(=O)Nc2ccccc2[N+](=O)[O-])csc1-c1ccccc1	-173.0	-82.6	4.0	-36.9	x
O=C1C[C@@](C(=O)NCCN2CCOCC2)(c2ccc([N+](=O)[O-])cc2)[C@@H](c2ccc(CO)cc2I)N1CC12CC3CC(CC(C3)C1)C2	10.4[16.7 µM]	40.4	x	21.0	0.9
C[C@@H]1CCCCO[C@H](CN(C)Cc2ccc(C(F)(F)F)cc2)[C@H](C)CN([C@@H](C)CO)C(=O)c2cc(NS(=O)(=O)c3ccc(F)cc3)ccc2O1	u	82.7*	x	4.0	4.5
O=C(OCCN1C(=O)c2cccc3c(N4CCOCC4)ccc(c23)C1=O)c1ccc(Cl)cc1	-6.6	61.4*	-3.1	x	x
CO[C@H]1CN(C)C(=O)c2cc(NC(=O)c3cnccn3)ccc2OC[C@H](C)N(C(C)=O)C[C@@H]1C	x	-6.4	x	2.2	-0.6
CCC(=O)N1CC(=O)N2[C@H](CO)[C@@H](c3ccc(C#Cc4cccc(OC)c4)cc3)[C@H]2C1	x	-33.6	x	19.5	2.8
COC(=O)C12OCC34C(CC5C(C)=C(O)C(=O)CC5(C)C3C(O)C1O)OC(=O)C(OC(=O)C=C(C)C)C24 (centres undefined)	64.3*	98.9*	-14.8	43.8	-7.6
O=C(Nc1cccc(Cl)c1)Nc1nnc(CSCCOc2ccc(Cl)cc2)s1	x	107.1*	0.8	x	x
CN(C)C(=O)c1cccc(-c2ccccc2[C@@H]2[C@H](C#N)N(C(=O)C3CC3)[C@H]2CO)c1	x	-22.0	x	4.1	0.7
C[C@@H]1CCCCO[C@H](CN(C)C(=O)Nc2ccc(C(F)(F)F)cc2)[C@@H](C)CN([C@@H](C)CO)C(=O)c2cc(NS(=O)(=O)c3ccccc3)ccc2O1	45.7[16.7 µM]	80.9*	x	6.8	0.2
Cc1c(CCOC(=O)c2cc([N+](=O)[O-])cc([N+](=O)[O-])c2)sc[n+]1CC(=O)c1ccccc1	5.4	10.1	0.1	-3.7	0.6
COC(=O)[C@]12C[C@H](CC(=O)NCC3CCCCC3)C(=O)N(CCC3=CCCCC3)C1=C[C@H](C(C)(C)C)O[C@@H]2C	70.9*	32.6	x	11.1	3.4
COc1ccc(CN(C)C[C@H]2OCCCC[C@@H](C)Oc3ccc(NC(=O)Nc4cccc5ccccc45)cc3C(=O)N([C@@H](C)CO)C[C@@H]2C)cc1	-62.9[16.7 µM]	32.3	x	79.6*	-3.4
CC(C)(C)NC(=O)C(c1ccncc1)N(C(=O)C1CSC(=O)C1)c1ccccc1 (centres undefined)	4.3	12.1	0.6	0.6	-0.7
COC(=O)C1=C(C)N(Cc2cccc(C(F)(F)F)c2)C(=NCc2ccc3c(c2)OCO3)NC1c1cccc(F)c1 (centres undefined)	30.6	65.0*	x	45.4	0.5
O=C(Nc1ccc2c(c1)[C@H]1C[C@H](CC(=O)N3CCOCC3)O[C@@H](CO)[C@H]1O2)c1cccnc1	5.7[16.7 µM]	-7.1	x	-1.0	3.5
SMILES	HIV Env fusion	PAX8 inh HTS	FXN GAA850 act	EWS-Fli inh	F508del corr
CCC(CC)c1nnc(NC(=O)CCS(=O)(=O)Cc2ccccc2)s1	-1.3	61.6*	3.6	8.5	-2.4
CC(C)(C)c1ccc(C(=O)CC(=O)c2cc(Cl)ccc2O)cc1	83.5*	x	3.2	x	x
C[C@@H]1CCCCO[C@@H](CN(C)C)[C@@H](C)CN([C@@H](C)CO)C(=O)c2cc(NS(=O)(=O)c3ccc(Cl)cc3)ccc2O1	12.6[16.7 µM]	5.2	x	-5.2	0.2
CC12CCC(=O)C=C1CCC1C2CCC2(C)C1CC1C3C(=O)N(Cc4ccccc4)C(=O)C3CC(=O)C12 (centres undefined)	60.8*	10.1	5.9	2.3	1.1
C[C@@H]1CCCCO[C@@H](CN(C)CC2CCCCC2)[C@H](C)CN([C@H](C)CO)C(=O)c2cc(NS(=O)(=O)c3cn(C)cn3)ccc2O1	-8.0[16.7 µM]	0.3	x	-7.6	0.4
CCOC(=O)[C@]12CCCC=C1N(Cc1ccccc1)C(=O)[C@H](CC(=O)NCc1ccc(OC)c(OC)c1)C2	-0.5	-3.0	x	-5.0	-2.2
COc1cc(OC)cc(-c2nc3ccccc3c(=O)n2OC(=O)c2ccc(C)c(C)c2)c1	-1.9	9.2	-1.0	-3.4	9.1*
Cc1ccc(NC(=O)Cn2ncc(Cl)c(Cl)c2=O)cc1S(=O)(=O)N1CCCCC1	8.7	90.4*	2.4	u	-0.5
O=C(O)CC(c1cccc(C(F)(F)F)c1)N1CCS(=O)(=O)CC1 (centres undefined)	11.1	6.7	-0.4	4.5	1.0
CN1CCN(C(=O)C[C@@H]2CC[C@@H]3[C@H](COC[C@H](O)CN3Cc3cccc(F)c3)O2)CC1	-5.7[16.7 µM]	-24.0	x	3.1	-2.6
C[C@H](CO)N1C[C@H](C)[C@H](CN(C)S(=O)(=O)c2ccccc2)Oc2ccc(NC(=O)Cn3cnnn3)cc2CC1=O	65.2*[16.7 µM]	16.0	x	-4.2	-1.7
COc1ccc(C(C)(O)c2nc(-c3ccncc3)cs2)cc1 (centres undefined)	16.1	29.0	-3.5	58.9*	1.5
COc1cccc(-c2ccc(C3[C@H]4CNC[C@@H]3N4C(=O)NC3CCCCC3)cc2)c1 (some centres undefined)	x	x	x	x	0.3
CC(C)(C)c1ccc(-c2noc(CCC(N)=O)n2)cc1	100.1*	x	-16.8	x	x
C[C@H](CO)N1C[C@H](C)[C@H](CN(C)S(=O)(=O)c2ccccc2)Oc2ccc(NC(=O)Nc3ccccc3)cc2CC1=O	80.3*[16.7 µM]	3.8	x	3.6	-0.8
N#Cc1ccc(-c2ccc(C3[C@@H]4CN(C(=O)c5ccc6c(c5)OCO6)C[C@H]3N4)cc2)cc1 (some centres undefined)	x	90.9*!	x	-7.8	2.4
COc1cc(/C=C/C(=O)c2ccc3c(c2)OCO3)cc(Cl)c1O	-5.2	-8.8	-1.0	-11.0	9.7*
C[C@@H]1CCCCO[C@H](CN(C)Cc2ccc(C(F)(F)F)cc2)[C@H](C)CN([C@H](C)CO)C(=O)c2cc(NS(=O)(=O)c3ccc(F)cc3)ccc2O1	25.7[16.7 µM]	78.7*	x	22.2	5.5
